# “And” between values parts separate entries of the source, which are not always exact repeats. Identical values can stand only once. Inconclusive results are not listed. The source made the active and inactive calls. Rule for the calls: active = hit-call score of the fitted dose curve at least 0.9, where 1 is the maximum; inconclusive = response in the unintended direction; inactive = score below 0.9.
# Molecular target: rat CYP2D2, Cyp2d26 (gene 25053) (UniProt P10634)
# Assay: NVS_ADME_rCYP2D2: NovaScreen (NVS) CYP450-related Enzyme Activity (ADME) Assay for rat CYP2D2 (AID 2283124)
# Protocol: NVS_ADME_rCYP2D2 is a biochemical, single-readout assay that uses extracted gene-proteins in a cell-free assay. Measurements were taken 0.75 hour after chemical dosing in a 96-well plate.NVS_ADME_rCYP2D2 is one of one assay component(s) measured or calculated from the NVS_ADME_rCYP2D2 assay. It is designed to make measurements of enzyme activity, a form of enzyme reporter, as detected with fluorescence intensity signals by Fluorescence technology.Data from the assay component NVS_ADME_rCYP2D2 was analyzed into 1 assay endpoint. This assay endpoint, NVS_ADME_rCYP2D2, was analyzed in the positive analysis fitting direction relative to Acetonitrile as the negative control and baseline of activity. Using a type of enzyme reporter, loss-of-signal activity can be used to understand changes in the enzymatic activity as they relate to the gene Cyp2d2. Furthermore, this assay endpoint can be referred to as a primary readout, because this assay has produced multiple assay endpoints where this one serves a enzymatic activity function. To generalize the intended target to other relatable targets, this assay endpoint is annotated to the cyp intended target family, where the subfamily is xenobiotic metabolism.
# Binding assays used specific radioligands (tritiated, iodinated) with non-radioactive competitive displacement ligands in agonist or antagonist protocols (as indicated) and various reference compounds and inhibitors to titrate specific binding to receptors and transporters. Most enzyme assays (CYPs, kinases, phosphatases, proteases, HDACs) used recombinant protein and specific substrates (fluorescence mostly, some colorimetric and radioactive) and inhibitors, followed by a biochemical separation of substrate and product. All assays for the biochemical HTS were initially run in duplicate at a single concentration (10 uM for CYP450 assays and 25 uM for all others). Assay-chemical combinations meeting a pre-defined threshold (e.g., 30% inhibition and other criteria defined below) were then run in singleton concentration-response format with maximum concentration of 20 uM for CYPs and 50 uM for all others. Each assay was run with positive and negative controls, and concurrent controls on every plate. The follow-up (secondary) screen tested active chemical-pairs in concentration series, as well as a few additional assays not tested in the primary screen, some selected negative inactives, and several cases re-run in the concentration series for confirmatory purposes.
# rat CYP2D2, Cyp2d26 (gene 25053), sequence (P10634 whole entry, looked up): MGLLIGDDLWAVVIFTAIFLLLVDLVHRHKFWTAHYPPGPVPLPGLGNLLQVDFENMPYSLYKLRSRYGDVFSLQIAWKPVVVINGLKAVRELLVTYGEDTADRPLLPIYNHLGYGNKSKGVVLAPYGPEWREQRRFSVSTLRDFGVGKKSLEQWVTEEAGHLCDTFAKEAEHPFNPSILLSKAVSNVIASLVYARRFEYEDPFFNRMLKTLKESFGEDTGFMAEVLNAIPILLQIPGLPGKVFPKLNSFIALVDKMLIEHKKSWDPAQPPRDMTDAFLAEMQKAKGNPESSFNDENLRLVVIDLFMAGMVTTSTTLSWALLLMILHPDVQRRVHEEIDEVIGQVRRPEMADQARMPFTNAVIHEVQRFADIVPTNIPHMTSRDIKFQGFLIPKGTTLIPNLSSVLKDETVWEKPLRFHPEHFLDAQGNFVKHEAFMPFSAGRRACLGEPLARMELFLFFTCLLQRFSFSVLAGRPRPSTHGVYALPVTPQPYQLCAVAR
SMILES,outcome,AC50
CNc1cnn(-c2cccc(C(F)(F)F)c2)c(=O)c1Cl,inactive,–
CCOP(=O)(NC(C)C)Oc1ccc(SC)c(C)c1 (stereo not drawn),–,5.06 µM (active)
CCOP(=S)(OCC)Oc1ccc([N+](=O)[O-])cc1,inactive,–
FC(F)C(F)(F)OCC(Cn1cncn1)c1ccc(Cl)cc1Cl (stereo not drawn),–,5.52 µM (active)
C[Si](Cn1cncn1)(c1ccc(F)cc1)c1ccc(F)cc1,–,1.87 µM (active)
CC(C1CC1)C(O)(Cn1cncn1)c1ccc(Cl)cc1 (stereo not drawn),–,3.14 µM (active) and 4.54 µM (active)
CC(C)=CC1C(C(=O)OCN2C(=O)C3=C(CCCC3)C2=O)C1(C)C (stereo not drawn),–,10 µM (active)
CCOC(=O)CC(SP(=O)(OC)OC)C(=O)OCC (stereo not drawn),inactive,–
CCCCOC(=O)[C@@H](C)Oc1ccc(Oc2ccc(C#N)cc2F)cc1,–,12.1 µM (active)
CCCSP(=O)(OCC)Oc1ccc(Br)cc1Cl (stereo not drawn),–,8.58 µM (active)
CC[C@H](C)[C@H]1O[C@]2(C=C[C@@H]1C)C[C@@H]1C[C@@H](C/C=C(\C)[C@@H](O[C@H]3C[C@H](OC)[C@@H](O[C@H]4C[C@H](OC)[C@@H](NC)[C@H](C)O4)[C@H](C)O3)[C@@H](C)/C=C/C=C3\CO[C@@H]4[C@H](O)C(C)=C[C@@H](C(=O)O1)[C@]34O)O2,–,3.96 µM (active)
CCCOCC(=Nc1ccc(Cl)cc1C(F)(F)F)n1ccnc1,–,3.2 µM (active)
CCOP(=S)(OCC)Oc1ccc2c(C)c(Cl)c(=O)oc2c1,inactive,–

# — PubChem BioAssay (EPA / NIEHS)
